Screens (PubChem)
DAX1 inh-1: inhibitors of DAX1 repression of SF-1 activated StAR promoter | HEK293T StAR-luciferase reporter, SF-1/DAX-1 repression relief | inhibition, % at 6.8 µM | 370,000 compounds, 1.1% hits | AID 652010;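 active = inhibition above the mean over all tested compounds plus 3 SD, cut at about 3.6% in these data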;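 also: higher inhibition means more luminescence from relief of DAX-1 repression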
ssDAF-12 act: S. stercoralis DAF-12 activation, primary screen. activation, % at 6.8 µM. HEK293 ssDAF-12/GRIP1 lit1-tk-luc reporter, luminescence; % of 3 µM dafachronic acid response. 370,000 compounds, 1% hits;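 active = activation above the mean over all tested compounds plus 3 SD, cut at about 0.9% in these data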
hgDAF-12 ag: activates the H. glycines DAF-12 receptor ligand-binding domain; HEK293 GAL4-hgDAF12 UAS-luciferase reporter, agonist luminescence; normalized to butyrate control; activation, % at 6.8 µM; 370,000 compounds, 1.8% hits;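 active = activation above a cutoff set at the mean of all screened compounds plus 3 SD, cut at about 10% in these data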
hcDAF12 agonist: activates DAF-12 receptor from parasite H. contortus | HEK293 hcDAF-12 lit1-tk-luc reporter, luminescence; 0% DMSO, 100% Δ7-dafachronic acid | activation, % at 6.8 µM | 370,000 compounds, 1.4% hits | AID 652067;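 active = activation above the mean of all tested compounds plus 3 SD, cut at about 5.5% in these data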
DAX1 inh-2: inhibitors of human orphan nuclear receptor DAX1 (NR0B1); 340,000 compounds, 0.99% hits; HEK293 Gal4-DAX1 luciferase reporter, luminescence; P51843; AID 504766; inhibition, % at 6.75 µM;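 active = inhibition above the mean over all tested compounds plus 3 SD, cut at about 4.2% in these data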;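 also: inhibition shows as a rise in luminescence from relieved DAX1 repression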
Target sequence (P51843 207-470 limits assumed): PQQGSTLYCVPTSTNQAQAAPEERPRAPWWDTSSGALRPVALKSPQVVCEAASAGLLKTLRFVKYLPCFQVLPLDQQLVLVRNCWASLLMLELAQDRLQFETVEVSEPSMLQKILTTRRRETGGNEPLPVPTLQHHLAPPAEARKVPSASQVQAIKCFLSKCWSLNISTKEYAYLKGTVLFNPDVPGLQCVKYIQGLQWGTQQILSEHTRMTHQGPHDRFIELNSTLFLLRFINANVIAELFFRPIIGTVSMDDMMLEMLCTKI
DAX1 inh confirm: confirmation of human DAX1 (NR0B1) inhibitors; shares compounds with DAX1 inh-1; HEK293T StAR-promoter luciferase reporter, SF-1/DAX-1 repression; inhibition, % at 6.8 µM; 2,400 compounds, 87% hits;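 active = inhibition above the average of every tested compound plus 3 SD, cut at about 3.8% in these data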;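 also: active compounds raise luminescence by relieving repression of the StAR reporter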
SF1 mutant ctr: counter-screen for DAX1 inhibitors: nonselective inhibitors with SF-1 AF2 mutant | shares compounds with DAX1 inh-1 | HEK293 StAR-luciferase, luminescence | inhibition, % at 6.8 µM | 2,400 compounds, 78% hits | AID 652136;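 active = inhibition above the mean of all tested compounds plus 3 SD, cut at about 3% in these data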
A number is an active result; . = inactive; / = not tested or not shown. A selection: hits, their analogues and other compounds. The true share with any hit is near 4.1%.

SMILES	DAX1 inh-1	ssDAF-12 act	hgDAF-12 ag	hcDAF12 agonist	DAX1 inh-2	DAX1 inh confirm	SF1 mutant ctr
COc1cc(/C=C2\SC(=S)N(CCCCC(=O)O)C2=O)ccc1OS(=O)(=O)c1ccc(C)cc1	5.9	.	.	.	.	6.2	5.8
CC(C)(C)N1C(=O)c2ccccc2NC(=O)N1Cc1ccc(Br)cc1	.	.	.	.	.	/	/
Cc1cnc2c(c1)C(=O)c1ccccc1-2	.	.	.	.	.	/	/
Cc1ccc(NC(=O)Nc2ccc3c(c2)CCC3)cc1	5.5	.	.	.	.	5.3	4.6
NC(c1csc(Nc2ccccn2)n1)c1ccccc1Cl (configuration not stated)	.	.	.	.	/	/	/
COc1ccc(NC(=O)c2ccc3nc(C)sc3c2)cc1	.	.	.	.	.	/	/
CSc1nnc(NC(=O)c2ccc3c(c2)OCO3)s1	13	.	11	6.0	.	.	.
O=c1oc(Nc2ccccc2Cl)nc2ccccc12	4.8	.	11	.	.	10	3.8
COCOCCn1cc(CN2CCS(=O)(=O)N(Cc3ccc(-c4ccc(OC)nc4)cc3)C(C(C)C)C2=O)nn1 (configuration not stated)	.	.	.	.	.	/	/
O=C(Nc1ccc(F)cc1)Nc1ccc2c(c1)CCC2	5.2	.	.	.	.	4.2	3.1
COc1ccc(-n2nc3ccc(N)cc3n2)cc1	.	.	.	.	.	/	/
C/C(=N\NC(=O)c1ccc(O)cc1)c1ccc(NC(=O)Cc2ccccc2)cc1	5.5	.	12	.	.	.	.
Cc1ccsc1C(=O)OCC(=O)c1cc(C)n(C)c1C	4.8	.	.	.	.	6.0	.
COC(=O)[C@]12C[C@H](CC(=O)N3CCSCC3)C(=O)N(Cc3cccc4ccccc34)C1=C[C@H](COCc1ccccc1)O[C@@H]2C	.	.	.	.	/	/	/
Cc1cc(NC(=O)c2ccc(NS(=O)(=O)c3ccccc3)cc2)no1	.	.	.	.	/	/	/
COc1cc(OC)cc(C(=O)NC2=NCCS2)c1	.	.	.	.	.	/	/
COc1ccc(-c2cc(C(=O)NCc3cccs3)no2)cc1	.	.	.	.	.	/	/
Cc1cccc(OCCn2c(=O)n(C)c3ccccc32)c1	5.8	.	13	.	.	7.2	4.3
CC(C)CNS(=O)(=O)/C=C/c1ccc(F)cc1CNC(=O)OC(C)(C)C	.	.	.	.	/	/	/
CCCCC(=O)N1CCN(C(=O)c2ccc3c(c2)nc(C)n3C2CCCC2)CC1	.	.	.	.	/	/	/
O=C(c1ccco1)N(Cc1cccnc1)C(c1ccccc1)c1nc2ccccc2[nH]1 (configuration not stated)	6.0	.	.	.	/	3.8	3.1
O=C(C1CC1)N1CCc2cc(Br)c(S(=O)(=O)NCCCN3CCCCC3)cc21	.	.	.	.	/	/	/
CCCCN=Cc1sc2ccc(OCC)cc2c1O	.	.	.	.	.	/	/
O=c1oc(Nc2cccc(Cl)c2)nc2ccccc12	5.4	.	.	.	.	10	4.8
Nc1cc(OCc2ccccc2)ccc1OCc1ccccc1	4.7	.	.	.	.	3.6	4.5
SMILES	DAX1 inh-1	ssDAF-12 act	hgDAF-12 ag	hcDAF12 agonist	DAX1 inh-2	DAX1 inh confirm	SF1 mutant ctr
COc1ccc(/C=N/N(C(C)=O)c2nc(-c3ccc(C)cc3)cs2)cc1	.	.	.	.	.	/	/
CC(=O)c1sc(Nc2ccc(Oc3ccccc3)cc2)nc1C	9.2	.	.	.	/	3.9	.
CSc1ccccc1CNC(=O)C1(C)CCCN1CC(C)C (configuration not stated)	.	.	.	.	/	/	/
CCOC(=O)[C@]12CCCCC/C=C\1N(Cc1ccc(OC)cc1)C(=O)[C@H]2CC(=O)NCCCOC	5.2	.	.	.	/	.	.
Nc1ccc(Oc2ccc3nc(-c4ccccc4)c(-c4ccccc4)nc3c2)cc1	.	.	.	.	.	/	/
OC[C@H]1CC[C@@H]2O[C@H](CCc3ccc(-c4ccc(F)cc4)cc3)[C@@H](n3cc(C4CC4)nn3)C[C@@H]2O1	.	.	.	.	/	/	/
O=C(Nc1ccccn1)c1ccc(C(=O)c2ccccc2)cc1	9.0	.	13	.	.	11	4.7
CCC[C@H]1[C@@H](NS(=O)(=O)c2ccccc2[N+](=O)[O-])CC[C@@]23CCCN2C(=O)CCC[C@@H]13	/	.	.	.	/	/	/
COc1ccc(OC)c(-c2nc(C(=O)NC3CCN(Cc4ccccc4)CC3)cc3c2[nH]c2ccccc23)c1	.	.	.	.	.	/	/
OCc1ccccc1-c1cnc2sc(NCc3ccc(F)cc3)nn12	.	.	.	.	/	/	/
Brc1ccccc1-c1nc2c3ccccc3ncn2n1	4.6	.	11	6.0	.	9.0	6.4
CC(NC(=O)C1CCCC1)c1ccccc1 (configuration not stated)	.	.	.	.	.	/	/
S=C(NCCc1ccc(Cl)cc1)NC1CCCCC1	5.0	.	.	.	.	.	3.0
Cc1cc(C)n(-c2ccc(C(=O)Nc3ccccn3)cc2)n1	4.7	.	12	.	.	11	5.4
CCOC(=O)CC[C@@]1(C(=O)OCC)C[C@@H](CC(=O)N2CCN(C(=O)c3ccco3)CC2)C(=O)N2CCCC=C21	.	.	.	.	/	/	/
O=C(Nc1ccc2c(c1)CCC2)Nc1ccc(F)cc1F	5.5	.	11	.	.	9.9	6.9
c1ccc(CCSc2nnc(-c3cccnc3)n2Cc2ccccc2)cc1	.	.	.	.	/	/	/
O=C(COC(=O)c1ccc(Sc2ncn[nH]2)c([N+](=O)[O-])c1)Nc1ccc(Cl)cc1	.	.	.	.	/	/	/
COc1cc(Cl)ccc1OCc1cc(C(=O)N2C[C@@H]3CCC[C@H]2C3)no1	5.2	.	.	.	.	7.5	4.9
CCc1nnc(NC(=O)C2COc3ccccc3O2)s1 (configuration not stated)	4.5	.	.	.	.	6.3	4.0
COc1cc(Cl)ccc1OCc1cc(C(=O)N2C[C@H]3CC[C@H]2C3)no1	5.5	.	.	.	.	4.7	4.0
Cc1ccnc(NC(=O)c2ccc3c(c2)NC(=O)C(C)S3)c1 (configuration not stated)	11	.	.	.	.	9.2	3.9
N/C(=N\OC(=O)c1cccc(C(F)(F)F)c1)c1cnccn1	5.2	.	11	.	.	7.3	5.9
C=CCn1c(SCC(=O)NCCCC)nc2scc(-c3ccco3)c2c1=O	.	.	.	.	.	/	/
Cc1cc(Br)cn2c(Cc3ccccc3)c(-c3ccc(C#N)cc3)nc12	.	.	.	.	/	/	/
